Results published in PubChem BioAssay (NCI).
Compounds without any hit were thinned out: in the full panel of roughly 83,000, 20% have a hit.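 Testing used 96-well plates and a 48-hour single-concentration exposure. Example: -40 means 40% of the starting cells died.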 Values without a mark were called inactive. The source made the active and inactive calls. Rule for the calls: active = growth percent below 10; inactive = the rest.

Experiments:
Test in all cases: NCI-60 one-dose screen, 48 h (100 = growth as untreated, 0 = no growth, -100 = all killed)
Settings in all cases: 10 µM unless noted
HCT-15 colon = test system: HCT-15 colon
HT29 colon = test system: HT29 colon
SNB-75 CNS = test system: SNB-75 CNS
SNB-19 CNS = test system: SNB-19 CNS
U251 CNS = test system: U251 CNS
PC-3 prostate = test system: PC-3 prostate
SK-MEL-5 melanoma = test system: SK-MEL-5 melanoma
UACC-62 melanoma = test system: UACC-62 melanoma
LOX IMVI melanoma = test system: LOX IMVI melanoma
SK-MEL-28 melanoma = test system: SK-MEL-28 melanoma
SK-MEL-2 melanoma = test system: SK-MEL-2 melanoma
EKVX NSCLC = test system: EKVX NSCLC
SN12C renal = test system: SN12C renal
UO-31 renal = test system: UO-31 renal
TK-10 renal = test system: TK-10 renal
ACHN renal = test system: ACHN renal
CAKI-1 renal = test system: CAKI-1 renal
A498 renal = test system: A498 renal
CCRF-CEM leukemia = test system: CCRF-CEM leukemia
MOLT-4 leukemia = test system: MOLT-4 leukemia

Structure (SMILES)	growth (HCT-15 colon)	growth (HT29 colon)	growth (SNB-75 CNS)	growth (SNB-19 CNS) [%]	growth (U251 CNS)	growth (PC-3 prostate)	growth (SK-MEL-5 melanoma)	growth (UACC-62 melanoma)	growth (LOX IMVI melanoma)	growth (SK-MEL-28 melanoma) [%]	growth (SK-MEL-2 melanoma)	growth (EKVX NSCLC)	growth (SN12C renal)	growth (UO-31 renal)	growth (TK-10 renal) [%]	growth (ACHN renal)	growth (CAKI-1 renal)	growth (A498 renal)	growth (CCRF-CEM leukemia)	growth (MOLT-4 leukemia)
Cc1ccc(CNc2ccc(Cl)cc2NCc2ccc(C)c(O)c2)cc1O	7.28% (active)	49.1%	41.1%	29.5	21.9%	7.21% (active)	32.7%	38.6%	2.86% (active)	31.9	33.3%	80.2%	-27.8% (active)	11.9%	52.3	0.115% (active)	37.4%	82.2%	9.13% (active)	-10.5% (active)
N#CC1CCc2c(c(-c3cn[nH]c3C(F)(F)F)nc3c(F)cc4[nH]ncc4c23)C1 (stereo not given)	86.1%	42.1%	-4.91% (active)	32.7	28.9%	43.6%	6.54% (active)	8.91% (active)	17.1%	24.9	-34.6% (active)	57.4%	25.7%	56.8%	19.4	62.9%	25.6%	-23.3% (active)	29.2%	19.8%
COc1ccc(-c2cn(-c3cc(OC)c(OC)c(OC)c3)c(=O)n2C(C)=O)cc1	90.9%	85.4%	88.3%	92.9	97.6%	105%	94%	84.2%	95.5%	103	86.3%	91%	91.3%	84.3%	98.9	87.1%	12.1%	68.3%	91.7%	75.1%
CC[C@]12C=CCN3CC[C@@]4(c5cc(NC(=O)CCC(=O)OCc6cn(Cc7ccc(F)cc7)nn6)c(OC)cc5N(C)[C@H]4[C@@](O)(C(=O)OC)[C@@H]1OC(C)=O)[C@@H]32	105%	103%	97%	98.5	101%	93.8%	112%	98%	99.3%	109	109%	101%	96.4%	85.8%	94	101%	89.7%	109%	102%	104%
Cc1ccc(-c2nc(/C=C3/C(=O)Nc4ccccc43)c3ccccn23)cc1	26.5%	42.3%	88.9%	99.6	85.2%	78.3%	82.9%	84.5%	77.1%	133	39.3%	80.1%	82.6%	54.3%	88.9	16.6%	48.8%	104%	84.3%	72.2%
O=C(Cn1c(=O)sc2ccccc21)NNS(=O)(=O)c1ccccc1[N+](=O)[O-]	103%	99.3%	83.3%	103	97.9%	96.2%	101%	98.8%	96.4%	104	103%	98.5%	109%	86.1%	104	101%	85.2%	110%	102%	101%
Nc1ncnc2c1N=C(c1ccc(Cl)cc1)CC(c1ccc3c(c1)OCO3)N2 (stereo not given)	98.6%	91.7%	85.7%	86.4	92.8%	85.2%	98%	94.8%	96.5%	99.8	52%	94.6%	97.2%	80.5%	111	87.6%	84.1%	99.5%	-54.1% (active)	71.5%
O=C1/C(=C/c2cccs2)SC(=S)N1CCCN1CCOCC1	83.6%	103%	99%	92.5	94.8%	75.5%	95.3%	79.1%	89.1%	95.8	101%	94.8%	83.3%	82.4%	122	95.3%	91.5%	72.2%	87.5%	101%
Nc1ncnc2c1N=C(c1ccc3c(c1)OCO3)CC(c1cccc(Nc3ccnc4cc(Cl)ccc34)c1)N2 (stereo not given)	36.4%	27.8%	74.6%	58.2	26.5%	54.2%	53.4%	57%	27.2%	91.3	68.7%	62.2%	50.7%	44%	65.7	67.5%	53.4%	61.5%	21.5%	52.7%
Brc1c2c(c(Br)c3ccccc13)CCCC2	112%	85.2%	97.8%	96.4	91.2%	93.6%	98.3%	84.9%	100%	101	93.8%	97.2%	94.2%	95.2%	99.2	104%	99.2%	94.6%	96.5%	95.8%
Cc1ccc(Sc2oc(-c3ccc(C)cc3)nc2[P+](c2ccccc2)(c2ccccc2)c2ccccc2)cc1	0.625% (active)	1.95% (active)	-23.6% (active)	14	12.9%	5.64% (active)	-97.7% (active)	-38.1% (active)	-69.3% (active)	17	-36% (active)	6.65% (active)	3.64% (active)	-22.3% (active)	22.7	-6.75% (active)	-23.2% (active)	-40.5% (active)	-2.03% (active)	-25.9% (active)
O=C(NCCCCNC(=O)OCc1ccc2c(Cl)cc(Cl)c(O)c2n1)OCc1ccc2c(Cl)cc(Cl)c(O)c2n1	13%	103%	24.6%	62.7	9.05% (active)	18.8%	-46.4% (active)	36.7%	14.4%	50.6	29.6%	91.3%	28.1%	37.2%	61.3	26.2%	13.1%	-1.85% (active)	18.3%	22.6%
O=[N+]([O-])c1ccc(N/N=C(/C(=N/Nc2ccc([N+](=O)[O-])cc2)c2ccccc2)c2ccccc2)cc1	16.9%	16.4%	90.3%	93.3	53.4%	82%	86.3%	78.6%	61%	121	11.2%	94.1%	81.4%	51.8%	94.4	-1.56% (active)	53.7%	101%	90.9%	73.9%
COc1cc2oc(-c3cccc(NC(=O)c4cccc(Br)c4)c3)cc(=O)c2c(OC)c1OC	31.3%	34.7%	62.6%	75.2	53.9%	34.6%	48.6%	57.1%	39.6%	71.1	54%	61.3%	54.2%	36.8%	65.5	44.1%	51.4%	46.6%	30.3%	41.7%
c1ccc(CNc2c3ccccc3nc3ccccc23)cc1	24.6%	19%	64.4%	39.4	38.5%	37.2%	63.1%	61%	19.8%	85.5	60.8%	48.1%	37.5%	23.8%	48.7	18.1%	33.1%	16.6%	39%	15.5%
Cc1nc2c(=O)[nH]c(SCC(=O)Nc3cccc(F)c3)nc2[nH]c1=O	102%	107%	93.6%	102	106%	102%	102%	98.9%	101%	107	103%	104%	100%	84%	105	105%	89.3%	111%	90.8%	100%
